According to PubChem BioAssay (NCI):
This is part of a sample that, as a whole, favours compounds with a hit. Of some 79,000 tested, about 15% had one in any assay. No stated cut-off is given here; in the data, active means growth inhibition above about 70%; inactive means the rest.

How the values were obtained:
[1] = NCI Yeast Anticancer Drug Screen. Data for the rad50 strain (AID 155);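 further: 0% = growth of vehicle-only cultures of the same strain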; details: S. cerevisiae rad50 strain growth inhibition; at 50.0 µM; active compounds read high
In short: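 Readout: growth inhibition relative to vehicle-treated cultures. Compound exposure was carried out in a genetically defined yeast strain deficient in DNA damage repair.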

[2] = NCI Yeast Anticancer Drug Screen. Data for the mec2-1 strain (AID 157); details: S. cerevisiae mec2-1 strain, at 50.0 µM, active compounds read high
In short: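 Each compound was tested on mec2-1 yeast, a strain altered in DNA damage repair or cell cycle control. Growth inhibition is reported relative to vehicle.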

[3] = NCI Yeast Anticancer Drug Screen. Data for the sgs1 mgt1 strain (AID 161);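 further: 0% = growth of cultures given vehicle only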; details: S. cerevisiae sgs1 mgt1 strain, at 50.0 µM, active compounds read high
In short: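 Genetically altered yeast, compound exposure, growth inhibition relative to vehicle.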

[4] = NCI Yeast Anticancer Drug Screen. Data for the cln2 rad14 strain (AID 165);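 further: 0% = growth equal to vehicle treated cultures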; details: S. cerevisiae cln2 rad14 strain, at 50.0 µM, active compounds read high
In short: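 Test compounds were added to cln2 rad14 yeast cultures; inhibition of growth was then determined by comparison with vehicle treatment.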

[5] = NCI Yeast Anticancer Drug Screen. Data for the bub3 strain (AID 167); details: S. cerevisiae bub3 mutant strain, at 50.0 µM, active compounds read high
In short: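 Readout: yeast growth inhibition, expressed relative to vehicle-only wells. The test organism is a mutant strain from a panel with lesions in DNA repair or checkpoint genes.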

[6] = NCI Yeast Anticancer Drug Screen. Data for the mlh1 rad18 strain (AID 175); details: S. cerevisiae mlh1 rad18 strain growth inhibition; at 50.0 µM; active compounds read high
In short: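 Inhibition values reflect reduced growth of mutant yeast versus vehicle-treated controls following compound exposure; the mutations affect DNA damage repair.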

Measured: growth inhibition

Nc1nc(N)c2ccccc2n1
inactive: [1] -11.3% | [2] 13.8% | [3] -5.2% | [4] -0.5% | [5] -6.9% | [6] -1.7%

CC(CC(C(=O)Nc1ccccc1)(c1ccccc1)c1ccccc1)N(C)C (stereo unspecified)
inactive: [1] -0.2% | [2] -18.2% | [3] 3.55% | [4] -2.15% | [5] -5.1% | [6] 6.2%

CCCC(=O)OCC(O)CO (stereo unspecified)
inactive: [1] 12.2% | [2] 1.5% | [3] 1.3% | [4] 18.5% | [5] 4.1% | [6] 18.6%

Cc1ccccc1S(=O)(=O)N1C(=O)c2ccccc2S1(=O)=O
inactive: [1] 12.8% | [2] -13.8% | [3] 5.35% | [4] 10.2% | [5] 5.15% | [6] -13.8%

N#CCc1c(F)c(F)c(F)c(F)c1F
inactive: [1] 6.8% | [2] 5.75% | [3] 14.4% | [4] 3.2% | [5] 10.5% | [6] 2.6%

Cc1ccc(C(C)C)cc1NC(=O)c1c(Cl)c(Cl)c(Cl)c(Cl)c1C(=O)O
inactive: [1] 14.6% | [2] 9.8% | [3] 23.9% | [4] -32.4% | [5] 6.45% | [6] 23.3%

NC(=S)SCCC(=O)N1CCCC1
inactive: [1] -1.25% | [2] -10.1% | [3] -9.55% | [4] -19.6% | [5] -7.35% | [6] -1.7%

COC(=O)C1=C(C(=O)OC)C2(CCCCCC2=O)OC1=O (stereo unspecified)
inactive: [1] -0.65% | [2] 5.45% | [3] -12.8% | [4] 8.9% | [5] 3.85% | [6] -8.25%

COC(=O)C1=C(C(=O)OC)C23CC4CCC2(C(=O)C1O3)C4(C)C (stereo unspecified)
inactive: [1] 36.4% | [2] 18% | [3] 23% | [4] 8.65% | [5] 21.5% | [6] -5.15%

CC(=O)COC(C)=O
inactive: [1] 40.2% | [2] -15.6% | [3] 4.85% | [4] -5% | [5] 2.6% | [6] 12.6%

COC(=O)C1CN(c2ccccc2)CCC1=O (stereo unspecified)
inactive: [1] -28.9% | [2] -31.8% | [3] -0.55% | [4] -35.7% | [5] -10.3% | [6] -12.7%

O=C1C=CC(=O)C1
inactive: [1] 16% | [2] -7.95% | [3] 3.15% | [4] -0.3% | [5] 5.65% | [6] -3.75%

COc1cccc(N=Nc2c(-c3ccccc3)nn(C(=S)S)c2C)c1
inactive: [1] -2.6% | [2] 0.6% | [3] 17.6% | [4] -192% | [5] 19.3% | [6] 20.6%

COC(=O)Nc1cccc(OC(=O)NC2CCCCC2)c1
inactive: [1] 12.1% | [2] 32.7% | [3] 15.1% | [4] 4.25% | [5] 33.8% | [6] 16.4%

CCC1(O)C(=O)c2ccccc2N(c2ccccc2)C1=O (stereo unspecified)
inactive: [1] 9.05% | [2] 3.7% | [3] 4% | [4] -5.85% | [5] 8.3% | [6] 18.2%

CCOC(=O)/C=C(\CC(=O)OCC)Nc1ccc(OC)cc1
inactive: [1] 6.8% | [2] -21.1% | [3] 4.1% | [4] -13.2% | [5] -2.3% | [6] -15.9%

Nn1nc2ccccc2n1
inactive: [1] -0.15% | [2] 0.2% | [3] -11.1% | [4] 1.6% | [5] 0.75% | [6] 1.45%

CN(C)NC(=O)Oc1ccc(Cl)cc1
inactive: [1] -0.25% | [2] -0.35% | [3] -11.4% | [4] -4.55% | [5] -33.3% | [6] 2.75%

Cc1ccc2nc(CC(=O)c3ccc4ccccc4c3)c(=O)[nH]c2c1
inactive: [1] 6.4% | [2] 9.65% | [3] 9.2% | [4] 13.3% | [5] 3.15% | [6] 22.1%

N#CC1=C(S)N(C2OC(CO)C(O)C(O)C2O)C(c2ccccc2)=CC1c1ccco1 (stereo unspecified)
inactive: [1] 36.1% | [2] 13% | [3] 4.85% | [4] -12.4% | [5] -3% | [6] 27.6%

COC(=O)c1c(-c2ccc(OC)c(OC)c2)cn(C)c1C
inactive: [1] 19.4% | [2] 12.8% | [3] 21% | [4] -6.15% | [5] 10.5% | [6] 25.2%

CCCCCC(=C/c1ccccc1)/C=N/N1CCN(/N=C/C(=C/c2ccccc2)CCCCC)CC1
inactive: [1] 32.1% | [2] 10.8% | [3] 22.4% | [4] 3.2% | [5] -0.85% | [6] 11.2%

C=CCNC(=S)Nc1cc(Cl)ccc1OC
inactive: [1] 6.15% | [2] 8.45% | [3] -2.45% | [4] -5.45% | [5] 1.2% | [6] 7.1%

ClC[C@H]1C[C@@H]2C[C@@H]1[C@H]1O[C@@H]21
inactive: [1] -7.4% | [2] -21.6% | [3] -11.2% | [4] -5.35% | [5] -9.6% | [6] 10.8%

CCOC(=O)C(/C(=N/NC(=O)OC)C(=O)Nc1ccc(C(C)=O)cc1)c1cnc2ccccc2n1 (stereo unspecified)
inactive: [1] 0.9% | [2] -40.9% | [3] -26.6% | [4] 26.1% | [5] -1.5% | [6] 0.25%

COCCCNc1ccc([N+](=O)[O-])cn1
inactive: [1] -21.4% | [2] -40.6% | [3] -20.4% | [4] 2.2% | [5] -13% | [6] -14.4%

CC(=O)OCC1OC(OC(C)=O)C(NC(=O)c2ccc(Br)cc2)C(OC(C)=O)C1OC(C)=O (stereo unspecified)
inactive: [1] 42.1% | [2] 19.4% | [3] 39.5% | [4] 19.6% | [5] -1.1% | [6] 31.8%

CC(=O)NC(C=O)C(O)C(O)C(O)CO (stereo unspecified)
inactive: [1] -29.4% | [2] -24.8% | [3] -11.1% | [4] -16.2% | [5] -7% | [6] 2.25%

NC(=O)C1=NNc2ccccc2C(=O)N1c1ccccc1
inactive: [1] 8.3% | [2] -10.2% | [3] -20.1% | [4] 9.9% | [5] 6.9% | [6] 2.55%

CCOC(=O)C(O)(NC(=O)c1ccc(F)cc1)C(F)(F)F (stereo unspecified)
inactive: [1] 12.2% | [2] 1.85% | [3] -9.9% | [4] 17.1% | [5] -10.2% | [6] -23.9%

CC(C)CC(NC(=O)OC(C)(C)C)C(=O)NC(Cc1c[nH]c2ccccc12)C(=O)NN (stereo unspecified)
inactive: [1] 37.8% | [2] 14.2% | [3] 29.4% | [4] 32.3% | [5] 0.75% | [6] 27.7%

Cc1nc2ccc(Cl)cc2c(-n2ccnc2)c1CCn1ccnc1
inactive: [1] -11.6% | [2] -4.6% | [3] -3.55% | [4] -0.5% | [5] 9.25% | [6] -3.7%

CC1(C)OC(CP(=O)(c2ccccc2)c2ccccc2)C(CP(=O)(c2ccccc2)c2ccccc2)O1 (stereo unspecified)
inactive: [1] 23.1% | [2] 13.1% | [3] 15.4% | [4] 18.2% | [5] -2.2% | [6] 13.2%

CCOC(=O)c1sc(SSc2nc(C)c(C(=O)OCC)s2)nc1C
inactive: [1] -4.4% | [2] -4.7% | [3] 2.7% | [4] 12.9% | [5] 4.75% | [6] 10.1%

O=C(O)c1c[nH]c2ccc([N+](=O)[O-])cc2c1=O
inactive: [1] -21% | [2] -12.8% | [3] -11.9% | [4] 11.7% | [5] -14% | [6] -7.95%

CC1C(c2ccccc2)NC(c2ccccc2)C(C)C1(O)c1ccccc1 (stereo unspecified)
inactive: [1] 10.3% | [2] 5.3% | [3] 11.6% | [4] -23.1% | [5] 11.1% | [6] 16.4%

CC1CCOCCCOC(=O)CCOCCC(=O)OCCCOCCCOC(=O)CCOCCC(=O)O1 (stereo unspecified)
inactive: [1] 0.7% | [2] 2.4% | [3] 5% | [4] 15.9% | [5] -5.95% | [6] -4.45%

C=C1C(=O)O[C@@H]2C(=O)[C@@H](C)[C@@H]3C=CC(=O)[C@@]3(C)[C@@H](OC(=O)/C(C)=C\C)[C@H]12
inactive: [1] -2.4% | [2] -14.3% | [3] 8.8% | [4] 10.7% | [5] 7.4% | [6] 27.1%

C/C(CC(=O)Nc1ccccc1C)=N/NS(=O)(=O)c1ccc(C)cc1
inactive: [1] -2.2% | [2] -5.2% | [3] 10.2% | [4] 19.3% | [5] -18.4% | [6] -6.9%

NC(=S)N/N=C/c1ccco1
inactive: [1] -26.2% | [2] -11.3% | [3] -18.3% | [4] -67.2% | [5] -23.9% | [6] -8.2%

CCOC(CN=Cc1cccc2ccccc12)OCC
inactive: [1] -26.4% | [2] -1.4% | [3] -11.8% | [4] 46.7% | [5] -3.55% | [6] 18.6%
